# Assay results from PubChem BioAssay (EPA / NIEHS).
# Inconclusive results are not listed. Activity calls are given as the source filed them. How the source made its calls, unless noted: active means hit-call score of the fitted dose curve at least 0.9, where 1 is the maximum; inconclusive means response in the unintended direction; inactive means score below 0.9.
# How the values were obtained:
# [1] = target: Androgen receptor (Homo sapiens) (UniProt P10275); experiment: ATG_AR_TRANS: Attagene TRANS-FACTORIAL HepG2 Assay for human Androgen Receptor (AR) (AID 2282973); settings: HepG2 Attagene TRANS-FACTORIAL AR reporter transcription
# Sequence of Androgen receptor (Homo sapiens) (P10275 whole entry, looked up, the tested form may be a part): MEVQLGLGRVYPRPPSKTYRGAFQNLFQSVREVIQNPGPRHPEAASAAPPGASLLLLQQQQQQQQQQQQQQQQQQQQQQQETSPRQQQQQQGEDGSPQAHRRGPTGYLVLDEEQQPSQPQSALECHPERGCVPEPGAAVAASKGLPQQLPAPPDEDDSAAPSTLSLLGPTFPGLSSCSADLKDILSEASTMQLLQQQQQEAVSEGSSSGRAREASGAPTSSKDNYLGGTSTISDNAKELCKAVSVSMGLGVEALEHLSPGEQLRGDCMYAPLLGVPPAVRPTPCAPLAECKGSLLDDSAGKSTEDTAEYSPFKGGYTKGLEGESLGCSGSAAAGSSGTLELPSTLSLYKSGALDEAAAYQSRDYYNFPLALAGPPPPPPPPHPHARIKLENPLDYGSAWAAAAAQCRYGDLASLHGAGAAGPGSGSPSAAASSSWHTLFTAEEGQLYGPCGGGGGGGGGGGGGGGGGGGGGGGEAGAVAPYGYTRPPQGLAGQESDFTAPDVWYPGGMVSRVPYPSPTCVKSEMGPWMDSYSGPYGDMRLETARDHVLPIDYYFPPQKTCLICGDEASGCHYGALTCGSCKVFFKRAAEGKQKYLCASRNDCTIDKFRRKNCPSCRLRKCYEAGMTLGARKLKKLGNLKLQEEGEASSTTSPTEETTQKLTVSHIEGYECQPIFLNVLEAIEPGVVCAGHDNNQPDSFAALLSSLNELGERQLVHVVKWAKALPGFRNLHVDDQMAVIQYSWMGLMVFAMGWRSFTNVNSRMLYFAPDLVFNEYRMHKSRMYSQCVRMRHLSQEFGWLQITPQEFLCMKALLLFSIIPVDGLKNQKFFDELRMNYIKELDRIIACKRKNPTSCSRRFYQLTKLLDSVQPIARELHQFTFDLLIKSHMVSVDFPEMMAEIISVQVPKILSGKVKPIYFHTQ
# Method in brief: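 HepG2 cells transiently transfected with AR-Gal4 chimera and GAL4-UAS reporter units; chemical exposure 24 h. Reporter mRNA quantified by RT-PCR with fluorescent labelling and capillary electrophoresis; gain-of-signal fitted against DMSO.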
# [2] = target: human Phosphatase and Tensin Homolog (PTEN), PTEN (gene 5728) (UniProt P60484); experiment: NVS_ENZ_hPTEN: NovaScreen (NVS) Enzymatic Assay for human Phosphatase and Tensin Homolog (PTEN) (AID 2283203)
# Sequence of human Phosphatase and Tensin Homolog (PTEN), PTEN (gene 5728) (P60484 whole entry, looked up): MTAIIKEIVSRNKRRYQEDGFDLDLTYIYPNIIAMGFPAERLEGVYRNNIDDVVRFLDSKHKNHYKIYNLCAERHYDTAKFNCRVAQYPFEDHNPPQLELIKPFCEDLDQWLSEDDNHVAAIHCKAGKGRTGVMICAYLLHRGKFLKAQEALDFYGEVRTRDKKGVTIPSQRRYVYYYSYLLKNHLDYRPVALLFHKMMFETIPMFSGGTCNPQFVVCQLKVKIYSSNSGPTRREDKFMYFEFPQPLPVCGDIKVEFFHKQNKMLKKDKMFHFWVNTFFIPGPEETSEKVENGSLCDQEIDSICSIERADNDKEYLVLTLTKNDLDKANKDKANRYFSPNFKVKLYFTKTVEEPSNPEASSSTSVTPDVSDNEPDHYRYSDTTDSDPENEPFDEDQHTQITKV
# Method in brief: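 Loss of fluorescent product signal after mobility-shift separation reports PTEN activity, recombinant human enzyme, 1 h after compound addition. Single 25 uM duplicate screen, then concentration-response on actives; DMSO baseline.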
# [3] = target: bovine Gamma-Aminobutyric Acid Type A Receptor BDZ, alpha 1 site (GABARa1), GABRA1 (gene 780973) (UniProt P08219); experiment: NVS_LGIC_bGABARa1: NovaScreen (NVS) Ligand-Gated Ion Channel Assay for bovine Gamma-Aminobutyric Acid Type A Receptor BDZ, alpha 1 site (GABARa1) (AID 2283321)
# Sequence of bovine Gamma-Aminobutyric Acid Type A Receptor BDZ, alpha 1 site (GABARa1), GABRA1 (gene 780973) (P08219 whole entry, looked up): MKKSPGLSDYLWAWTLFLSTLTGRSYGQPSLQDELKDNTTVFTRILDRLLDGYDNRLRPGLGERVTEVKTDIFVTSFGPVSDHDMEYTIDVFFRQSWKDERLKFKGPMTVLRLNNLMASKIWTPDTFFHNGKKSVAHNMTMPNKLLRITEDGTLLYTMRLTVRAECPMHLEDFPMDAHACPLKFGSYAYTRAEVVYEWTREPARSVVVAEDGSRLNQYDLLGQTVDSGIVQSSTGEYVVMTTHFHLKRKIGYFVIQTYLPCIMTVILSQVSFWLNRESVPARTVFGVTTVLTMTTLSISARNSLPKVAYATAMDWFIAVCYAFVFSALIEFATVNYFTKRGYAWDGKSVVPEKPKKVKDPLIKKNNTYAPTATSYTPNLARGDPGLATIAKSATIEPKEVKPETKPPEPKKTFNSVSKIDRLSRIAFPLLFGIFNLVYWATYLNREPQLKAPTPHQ
# Method in brief: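 Bovine cortex membrane preparation, benzodiazepine site on GABA-A alpha1; specific radioligand displacement read after 0.75 h by filtration and scintillation. Screen at 25 uM, then singleton titrations up to 50 uM; DMSO baseline.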
# [4] = target: human Neonicotinoid receptor (NNR), CHRNA2 (gene 1135) (UniProt Q15822); experiment: NVS_LGIC_hNNR_NBungSens: NovaScreen (NVS) Ligand-Gated Ion Channel Assay for human Neonicotinoid receptor (NNR) (AID 2283313)
# Method in brief: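 Compounds first screened in duplicate at 25 uM, then actives re-tested in single-replicate dose series up to 50 uM. Binding measured as displacement of specific radioligand from neuroblastoma membrane receptors after 2 h, scintillation read on filters.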
# [5] = target: rat Oxytocin Receptor (OXT), Oxtr (gene 25342) (UniProt P70536); experiment: NVS_GPCR_rOXT: NovaScreen (NVS) G Protein-Coupled Receptor Assay for rat Oxytocin Receptor (OXT) (AID 2283330)
# Method in brief: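 Binding to rat uterine membrane receptor was followed by scintillation counting of filter-trapped radioligand after 1 h. A 25 uM duplicate single-point screen preceded concentration series with a top of 50 uM. Signal loss was analysed relative to DMSO.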
# [6] = target: rat Monoamine Oxidase, MAO-B, Central (MAOBC), Maob (gene 25750) (UniProt P19643); experiment: NVS_ENZ_rMAOBC: NovaScreen (NVS) Enzymatic Assay for rat Monoamine Oxidase, MAO-B, Central (MAOBC) (AID 2283238)
# Sequence of rat Monoamine Oxidase, MAO-B, Central (MAOBC), Maob (gene 25750) (P19643 whole entry, looked up): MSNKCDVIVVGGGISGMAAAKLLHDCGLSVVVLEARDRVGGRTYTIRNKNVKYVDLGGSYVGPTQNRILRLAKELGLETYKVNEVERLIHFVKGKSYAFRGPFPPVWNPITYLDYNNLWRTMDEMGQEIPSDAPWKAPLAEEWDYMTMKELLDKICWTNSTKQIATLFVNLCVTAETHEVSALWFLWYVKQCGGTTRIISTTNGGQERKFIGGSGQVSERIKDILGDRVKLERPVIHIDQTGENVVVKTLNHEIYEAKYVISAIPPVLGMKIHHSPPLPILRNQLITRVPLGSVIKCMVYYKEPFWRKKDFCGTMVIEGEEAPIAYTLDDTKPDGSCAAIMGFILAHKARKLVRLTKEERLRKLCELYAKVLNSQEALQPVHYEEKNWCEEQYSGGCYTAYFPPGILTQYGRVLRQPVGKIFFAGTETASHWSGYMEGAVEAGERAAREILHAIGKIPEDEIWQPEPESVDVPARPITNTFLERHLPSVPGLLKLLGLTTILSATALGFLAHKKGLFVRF
# Method in brief: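 Actives from a duplicate 25 uM screen went on to singleton concentration-response with a 50 uM maximum. Enzyme source was rat brain tissue MAO-B, assayed cell-free. Radiolabelled product was counted by scintillation 1.17 h post-dose, with signal loss relative to DMSO.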
# [7] = tested on: rat Monoamine Oxidase, MAO-A, Central (MAOAC), gene 29253; experiment: NVS_ENZ_rMAOAC: NovaScreen (NVS) Enzymatic Assay for rat Monoamine Oxidase, MAO-A, Central (MAOAC) (AID 2283243);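 further: potency refers to inhibition seen as signal drop below DMSO baseline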
# Method in brief: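 Scintillation read-out of MAO-A activity in rat brain lysate, 1.5 h post-dosing. Primary single-concentration screen: 25 uM, duplicate; actives re-tested in concentration series. DMSO = negative control/baseline.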
# [8] = target: Norway rat Vesicular Monoamine Transporter (VMAT2), neurotransmitter transporter, Slc18a2 (gene 25549) (UniProt Q01827); experiment: NVS_TR_rVMAT2: NovaScreen (NVS) Transporter Assay for Norway rat Vesicular Monoamine Transporter (VMAT2), neurotransmitter transporter (AID 2283376);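 further: actives lower the bound radioligand signal below the DMSO level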
# Sequence of Norway rat Vesicular Monoamine Transporter (VMAT2), neurotransmitter transporter, Slc18a2 (gene 25549) (Q01827 whole entry, looked up): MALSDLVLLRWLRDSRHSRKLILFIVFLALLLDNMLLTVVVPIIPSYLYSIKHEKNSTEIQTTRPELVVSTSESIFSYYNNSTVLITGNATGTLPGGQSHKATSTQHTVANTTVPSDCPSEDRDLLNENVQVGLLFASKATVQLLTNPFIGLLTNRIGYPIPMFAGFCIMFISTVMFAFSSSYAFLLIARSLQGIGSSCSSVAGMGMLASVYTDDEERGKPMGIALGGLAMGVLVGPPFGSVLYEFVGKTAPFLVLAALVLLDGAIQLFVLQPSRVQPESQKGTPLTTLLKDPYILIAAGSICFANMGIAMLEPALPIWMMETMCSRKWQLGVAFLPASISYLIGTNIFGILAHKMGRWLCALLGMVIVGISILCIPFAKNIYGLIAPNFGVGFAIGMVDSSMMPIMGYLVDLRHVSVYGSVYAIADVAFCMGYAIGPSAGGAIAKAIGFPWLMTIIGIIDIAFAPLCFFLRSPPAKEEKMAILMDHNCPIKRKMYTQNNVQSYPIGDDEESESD
# Method in brief: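 Using rat forebrain membranes, specific radioligand binding to VMAT2 was measured by filtration and scintillation counting after 1 hour. Chemicals screened at 25 uM in duplicate, actives retested in concentration series, DMSO baseline.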
# [9] = target: Voltage-dependent N-type calcium channel subunit alpha-1B (Rattus norvegicus) (UniProt Q02294); experiment: NVS_IC_rCaChN: NovaScreen (NVS) Ion Channel Assay for rat Calcium Channel, Type N (CaChN) (AID 2283317)
# [10] = CCTE_Harrill_HTTr_Apoptosis_PRF_DMEM_12hr: (Pilot) CCTE's 12-hour Apoptosis Assessment for the High-Throughput Transcriptomics (HTTr) Platform, in MCF-7 cells cultured in phenol red-free DMEM + 10% charcoal-stripped fetal bovine serum, Harrill Lab (AID 2283985; active means hit-call score of the fitted dose curve at least 0.9, where 1 is the maximum; inactive means score below 0.9)
# Method in brief: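 Caspase-3/7 activity by CellEvent Green high content imaging after 12 h compound exposure (eight concentrations) in MCF-7 grown in phenol red-free DMEM plus 10% charcoal-stripped serum; DMSO as baseline.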
# [11] = target: human Raf-1 Proto-Oncogene, serine/threonine Kinase (RAF1), RAF1 (gene 5894) (UniProt P04049); experiment: NVS_ENZ_hRAF1: NovaScreen (NVS) Enzymatic Assay for human Raf-1 Proto-Oncogene, serine/threonine Kinase (RAF1) (AID 2283216)
# Sequence of human Raf-1 Proto-Oncogene, serine/threonine Kinase (RAF1), RAF1 (gene 5894) (P04049 whole entry, looked up): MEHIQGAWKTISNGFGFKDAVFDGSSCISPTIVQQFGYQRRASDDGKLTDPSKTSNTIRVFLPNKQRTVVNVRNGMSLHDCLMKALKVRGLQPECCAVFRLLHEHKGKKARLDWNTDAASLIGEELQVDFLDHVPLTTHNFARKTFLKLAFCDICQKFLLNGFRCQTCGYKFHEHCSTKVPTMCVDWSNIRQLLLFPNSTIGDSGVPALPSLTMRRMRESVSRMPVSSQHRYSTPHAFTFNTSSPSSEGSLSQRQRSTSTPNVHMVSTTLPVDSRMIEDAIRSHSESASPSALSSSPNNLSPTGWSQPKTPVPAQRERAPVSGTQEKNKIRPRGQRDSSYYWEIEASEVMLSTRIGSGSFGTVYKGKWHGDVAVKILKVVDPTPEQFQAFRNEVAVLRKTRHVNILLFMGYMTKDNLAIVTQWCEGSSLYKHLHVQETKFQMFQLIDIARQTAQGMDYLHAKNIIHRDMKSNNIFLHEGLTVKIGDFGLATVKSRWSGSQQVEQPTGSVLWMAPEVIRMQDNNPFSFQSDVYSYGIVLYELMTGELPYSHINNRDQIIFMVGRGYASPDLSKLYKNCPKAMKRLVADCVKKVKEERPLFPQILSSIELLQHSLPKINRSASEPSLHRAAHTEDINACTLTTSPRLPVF
# Method in brief: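 Single-point screening at 25 uM (duplicate), followed by singleton concentration-response to 50 uM maximum for chemicals exceeding threshold. Enzyme activity from fluorescent substrate-product mobility-shift separation after 1 h, relative to DMSO.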
# [12] = target: human Protein Tyrosine Phosphatase Receptor Type C (PTPRC), PTPRC (gene 5788) (UniProt P08575); experiment: NVS_ENZ_hPTPRC: NovaScreen (NVS) Enzymatic Assay for human Protein Tyrosine Phosphatase Receptor Type C (PTPRC) (AID 2283212)
# Sequence of human Protein Tyrosine Phosphatase Receptor Type C (PTPRC), PTPRC (gene 5788) (P08575 whole entry, looked up): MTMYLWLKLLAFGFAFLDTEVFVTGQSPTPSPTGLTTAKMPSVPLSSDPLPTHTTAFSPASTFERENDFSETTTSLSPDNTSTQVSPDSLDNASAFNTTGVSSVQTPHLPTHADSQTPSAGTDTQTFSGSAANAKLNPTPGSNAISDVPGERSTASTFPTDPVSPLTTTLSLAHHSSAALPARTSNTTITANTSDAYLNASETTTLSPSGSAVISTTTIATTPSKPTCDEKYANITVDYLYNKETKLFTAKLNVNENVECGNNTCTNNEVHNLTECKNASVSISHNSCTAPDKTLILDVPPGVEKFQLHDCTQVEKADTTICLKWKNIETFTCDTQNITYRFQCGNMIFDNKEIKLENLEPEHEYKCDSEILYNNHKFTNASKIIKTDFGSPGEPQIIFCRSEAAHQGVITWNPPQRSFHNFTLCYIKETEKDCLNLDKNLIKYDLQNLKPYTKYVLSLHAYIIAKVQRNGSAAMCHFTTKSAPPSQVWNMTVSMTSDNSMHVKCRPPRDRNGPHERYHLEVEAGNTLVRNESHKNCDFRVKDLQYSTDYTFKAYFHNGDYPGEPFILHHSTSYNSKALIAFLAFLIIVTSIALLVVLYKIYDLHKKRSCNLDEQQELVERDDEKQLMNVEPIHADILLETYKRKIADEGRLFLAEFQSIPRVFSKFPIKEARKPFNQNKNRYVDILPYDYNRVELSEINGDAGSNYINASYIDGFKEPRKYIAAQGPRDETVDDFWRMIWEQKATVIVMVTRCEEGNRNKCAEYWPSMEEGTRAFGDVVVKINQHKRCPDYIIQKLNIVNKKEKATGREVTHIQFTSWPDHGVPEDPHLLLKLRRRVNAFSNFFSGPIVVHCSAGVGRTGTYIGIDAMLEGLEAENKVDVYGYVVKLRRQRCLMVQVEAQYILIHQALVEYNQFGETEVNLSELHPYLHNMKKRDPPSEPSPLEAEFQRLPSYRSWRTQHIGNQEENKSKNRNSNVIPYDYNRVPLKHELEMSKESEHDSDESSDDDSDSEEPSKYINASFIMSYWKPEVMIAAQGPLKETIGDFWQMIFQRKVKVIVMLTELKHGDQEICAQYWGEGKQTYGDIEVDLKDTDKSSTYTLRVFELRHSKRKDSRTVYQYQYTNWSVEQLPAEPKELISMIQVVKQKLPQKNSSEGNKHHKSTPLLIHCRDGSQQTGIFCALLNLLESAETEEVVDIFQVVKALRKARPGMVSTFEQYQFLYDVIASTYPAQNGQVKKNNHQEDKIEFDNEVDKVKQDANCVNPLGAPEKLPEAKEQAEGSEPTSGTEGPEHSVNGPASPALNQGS
# Method in brief: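 Absorbance-based phosphatase activity of human PTPRC protein extracted from yeast was measured 1 h post-dosing. Compounds first tested at 25 uM in duplicate, then those passing threshold in singleton concentration series to 50 uM.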
# [13] = tested on: rat Monoamine Oxidase, MAO-A, Peripheral (MAOAP), gene 29253; experiment: NVS_ENZ_rMAOAP: NovaScreen (NVS) Enzymatic Assay for rat Monoamine Oxidase, MAO-A, Peripheral (MAOAP) (AID 2283237)
# Method in brief: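 Scintillation counting tracked MAO-A activity in a cell-free rat liver mitochondrial membrane prep, read 1.17 hours after compound addition. Single-point duplicate testing at 25 uM preceded concentration-response follow-up; activity was fitted relative to DMSO.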
# [14] = target: rat Gamma-Aminobutyric Acid Type A Receptor BDZ, alpha 6 site (GABARa6), Gabra6 (gene 29708) (UniProt P30191); experiment: NVS_LGIC_rGABARa6: NovaScreen (NVS) Ligand-Gated Ion Channel Assay for rat Gamma-Aminobutyric Acid Type A Receptor BDZ, alpha 6 site (GABARa6) (AID 2283339)
# Method in brief: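 Actives from a 25 uM duplicate screen were retested in concentration series (max 50 uM). Specific radioligand displacement from rat cerebellar membranes was counted by filter-based scintillation at 1 h; DMSO served as baseline.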
# [15] = ATG_M_32_XSP2: Attagene TRANS-FACTORIAL Multi-Species (XSP2) HepG2 Assay for M19 Transcription Factor (Internal Marker) (AID 2283826)
# Method in brief: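 HepG2 cells transiently transfected with GAL4-UAS reporter units; XSP2 panel included 3 nM 6-alpha-fluorotestosterone and 1.5 nM norgestrel for androgen receptor stimulation. Reporter mRNA read 24 h post-dosing by RT-PCR/capillary electrophoresis; fitted upward versus DMSO.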
# [16] = target: rat Monoamine Oxidase, MAO-B, Peripheral (MAOBP), Maob (gene 25750) (UniProt P19643); experiment: NVS_ENZ_rMAOBP: NovaScreen (NVS) Enzymatic Assay for rat Monoamine Oxidase, MAO-B, Peripheral (MAOBP) (AID 2283242)
# Sequence of rat Monoamine Oxidase, MAO-B, Peripheral (MAOBP), Maob (gene 25750) (P19643 whole entry, looked up): as the sequence (P19643 whole entry, looked up) above
smiles,measurement,setting,value
CC=CC(=O)C1=C(C)C=CCC1(C)C,outcome,[1],inactive
same,outcome,[2],inactive
CC/C=C\C/C=C\C/C=C\CCCCCCCC(=O)OC,outcome,[1],inactive
same,AC50,[2],9.64 µM (active)
CCSC(=O)N(CC(C)C)CC(C)C,outcome,[1],inactive
same,outcome,[3],inactive
NCCOCCOCCN,outcome,[1],inactive
same,outcome,[4],inactive
same,outcome,[5],inactive
CN(Cc1cnc2nc(N)nc(N)c2n1)c1ccc(C(=O)N[C@@H](CCC(=O)O)C(=O)O)cc1,outcome,[1],inactive
same,outcome,[6],inactive
CCCCOC(=O)c1ccc(O)cc1,outcome,[1],inactive
same,AC50,[3],35.1 µM (active)
Cn1c(=O)[nH]c2ncn(C)c2c1=O,outcome,[1],inactive
same,AC50,[7],34.9 µM (active)
Clc1cccc(Cl)n1,outcome,[1],inactive
same,outcome,[7],inactive
CCCCCCCC(=O)OCC,outcome,[1],inactive
same,AC50,[7],37.3 µM (active)
CCN(CCC#N)c1ccc(N=Nc2ccc([N+](=O)[O-])cc2)cc1,outcome,[1],inactive
same,outcome,[2],inactive
CCOCCOCCO,outcome,[1],inactive
same,outcome,[6],inactive
Cc1cnccn1,outcome,[1],inactive
same,outcome,[8],inactive
Oc1ccc(/C=C/c2cc(O)cc(O)c2)cc1,outcome,[1],inactive
same,AC50,[7],1.58 µM (active)
same,AC50,[8],21 µM (active)
CCC(=C(c1ccc(O)cc1)c1ccc(OCCN(C)C)cc1)c1ccccc1,outcome,[1],inactive
same,outcome,[9],inactive
same,AC50,[8],0.626 µM (active)
same,AC50,[10],80.6 µM (active)
C#CC(O)C(CC)CCCC (configuration not stated),outcome,[1],inactive
same,outcome,[11],inactive
O=C(O)Cc1ccccc1Nc1c(Cl)cccc1Cl,outcome,[1],inactive
same,outcome,[12],inactive
Fc1ccccc1[C@@H](F)COC1CCC(Nc2ncnc3[nH]ncc23)CC1 (some centres not stated),outcome,[1],inactive
same,outcome,[13],inactive
CCC(C)N(C)C(=O)c1cc2ccccc2c(-c2ccccc2Cl)n1 (configuration not stated),outcome,[1],inactive
same,AC50,[3],10.2 µM (active)
same,outcome,[14],inactive
Oc1ccc2c(c1)-c1ccccc1C2,outcome,[1],inactive
same,AC50,[13],4.45 µM (active)
same,AC50,[7],0.743 µM (active)
same,outcome,[8],inactive
same,outcome,[15],inactive
O=[N+]([O-])c1ccc(CO)cc1,outcome,[1],inactive
same,outcome,[2],inactive
CC(C)CCOCCC(C)C,outcome,[1],inactive
same,outcome,[2],inactive
Cc1cccc([N+](=O)[O-])c1C,outcome,[1],inactive
same,outcome,[12],inactive
CC1(C)[C@H](C(=O)OCc2cccc(Oc3ccccc3)c2)[C@@H]1C=C(Cl)Cl,outcome,[1],inactive
same,AC50,[2],15.7 µM (active)
CCOC(=O)CC(C)O (configuration not stated),outcome,[1],inactive
same,outcome,[7],inactive
COCCOCCOC,outcome,[1],inactive
same,AC50,[13],39.7 µM (active)
O=C=Nc1cccc2c(N=C=O)cccc12,outcome,[1],inactive
same,outcome,[2],inactive
O=C(CCCCCCCCc1cccnc1)N1CCC(C=C(c2ccccc2)c2ccccc2)CC1,outcome,[1],inactive
same,outcome,[6],inactive
same,outcome,[9],inactive
CCc1cccc(CC)c1,outcome,[1],inactive
same,outcome,[2],inactive
O=C(O)C[C@H](O)C[C@H](O)/C=C/c1c(C2CC2)nc2ccccc2c1-c1ccc(F)cc1,outcome,[1],inactive
same,AC50,[2],0.161 µM (active)
CCCCCCc1ccc(O)cc1O,outcome,[1],inactive
same,AC50,[13],25 µM (active)
same,AC50,[7],16.5 µM (active)
CCOC(=O)COc1cc(-n2ncc(C(F)(F)F)c(C)c2=O)c(F)cc1Cl,outcome,[1],inactive
same,outcome,[11],inactive
same,outcome,[13],inactive
CCCCCCCCC(C)=O,outcome,[1],inactive
same,outcome,[2],inactive
same,outcome,[8],inactive
CCc1cccc(C)c1N(C(=O)CS(=O)(=O)O)C(C)COC (configuration not stated),outcome,[1],inactive
same,outcome,[2],inactive
CCCCC(CC)C(=O)OCCOCCOCCOC(=O)C(CC)CCCC (configuration not stated),outcome,[1],inactive
same,outcome,[13],inactive
CC1=C(C)S(=O)(=O)CCS1(=O)=O,outcome,[1],inactive
same,outcome,[8],inactive
CC(C)=CCCC(C)O (configuration not stated),outcome,[1],inactive
same,outcome,[2],inactive
O=C1c2ccc(O)c(O)c2C(=O)c2c(O)ccc(O)c21,outcome,[1],inactive
same,outcome,[7],inactive
C=C(C)CCO,outcome,[1],inactive
same,outcome,[2],inactive
O=C(c1ccccc1)C1CCCCC1,outcome,[1],inactive
same,outcome,[12],inactive
same,outcome,[16],inactive
CC(C)OC(=O)C(C)(C)Oc1ccc(C(=O)c2ccc(Cl)cc2)cc1,outcome,[10],inactive
